Screening data: PubChem BioAssay, National Center for Advancing Translational Sciences (NCATS)
The list is not random: actives were taken first. Their share in the collection is about 12%.
G9a block: inhibitors of human histone lysine methyltransferase G9a; Q96KQ7; G9a H3K9 monomethylation, AlphaScreen, 2 h; Potency, µM (doses to about 102 µM), for inactives: top-dose activity, negative = inhibition, hits mostly inhibitors; hit rate 8.8% among 350,000; note: % is set by controls: 0 for no effect and ±100 for the full control effect; nearly all actives have a fitted effect of over 75% in size
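Chemiluminescent proximity detection of H3K9 monomethylation, read after 10 min bead incubation in the dark. Reaction: 20 nM G9a, 500 nM biotin-H3K9 peptide, 20 uM SAM cofactor, 2 h, room temperature, following 15 min enzyme-compound preincubation.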
BAZ2B inh: inhibitors of human BAZ2B bromodomain; AlphaScreen BAZ2B-H3K14Ac peptide displacement; hit rate 4.4% among 360,000; AID 504333; Potency, µM (top dose mostly 114 µM), inactives show top-dose activity change, negative = inhibition, most hits filed as inhibitors; Q9UIF8; note: % is set by controls: 0 for no effect and ±100 for the full control effect; nearly all actives have a fitted effect of over 60% in size
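BAZ2B (50 nM) with biotin-H3(5-23)K14Ac peptide (50 nM) in PBS pH 7.4, 0.01% Tween-20, preformed 30 min, then compound 30 min at room temperature; top concentration 110uM. AlphaScreen streptavidin donor/nickel chelate acceptor beads (10 ug/mL final), 20 min dark, signal read.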
HP1b chromo inh: HP1-beta chromodomain-methylated histone interaction inhibition; AlphaScreen HP1-beta / biotin-H3K9me3 peptide binding; Potency, µM (series often up to 114 µM), for the others: top-dose activity change, negative = inhibition, hits mostly inhibitors; hit rate 0.56% among 390,000; AID 540317; note: nearly all actives have a fitted effect of over 70% in size
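HP1-beta protein (50 nM final) preincubated 30 min at room temperature with biotinylated H3(1-18)K9me3 peptide (50 nM) in PBS pH 7.4, 0.01% Tween-20, then compound added for 30 min. AlphaScreen streptavidin donor/nickel chelate acceptor beads (10 ug/mL final), 30 min dark, luminescence read.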
Sfp inh: Sfp phosphopantetheinyl transferase inhibition; Q9F4F7; hit rate 3.5% among 310,000; Potency, µM, for the others: largest response in the series, negative = inhibition, most hits filed as inhibitors; Biochemical Sfp PPTase activity, qHTS;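 note: the enzyme is Sfp with the accession as filed and its product quenches rhodamine fluorescence; 0% = enzyme reaction without inhibitor and -100% = no enzyme wells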
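After 15 min at room temperature with compound, 15 nM Sfp received 5 uM rhodamine-CoA plus 12.5 uM BHQ-2-ybbR (50 mM Hepes pH 7.6, 10 mM MgCl2). Rate came from the fluorescence difference over 30 min, ex 525/em 598 nm.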
JMJD2A Tudor: inhibitors of human JMJD2A Tudor domain. hit rate 4.4% among 390,000. O75164. Potency, µM (highest dose often 114 µM), inactives show at the highest dose activity change, negative = inhibition, actives largely listed as inhibitors. AlphaScreen JMJD2A-Tudor / H3K4me3 peptide binding; note: % is set by controls: 0 for no effect and ±100 for the full control effect; nearly all actives have a fitted effect of over 50% in size
The depositor's hits bear a star; u = inconclusive; x = not tested or not shown; [ ] = another dose, or the depositor's remark. Calls come from the whole dose curve; as a rule, active = well fitted curve in the direction sought with a large enough effect; inconclusive = small, poorly fitted or top-dose-only effect, or another doubt; inactive = no such curve, though single readings can be large; an effect the other way counts as inactive or inconclusive. Potency is the fitted concentration of half-maximal effect.

SMILES	G9a block	BAZ2B inh	HP1b chromo inh	Sfp inh	JMJD2A Tudor
COC(=O)c1ccc([C@@H]2Nc3c(cccc3C(F)(F)F)[C@@H]3C=CC[C@@H]32)cc1	47%[59 µM]	62%	123%	x	26%
COc1cccc(C(=O)NCc2ccc3c(c2)cc(C)n3C)c1	50µM*	u	0%	9%	u
COc1ccccc1-c1nnc(SC(C(=O)c2c[nH]c3ccccc23)c2ccccc2)n1C (stereo not given)	79µM*	-6%	37%	-3%	u
Cc1c(C(=O)O)c(O)cc2c1C(=O)c1c(O)c([C@@H]3O[C@H](CO)[C@@H](O)[C@H](O)[C@H]3O)c(O)c(O)c1C2=O	x	x	u	x	25µM*
CCOC(=O)CN(C(=O)CSc1nnnn1C)c1ccccc1	x	x	33%[57 µM]	x	-12%
Oc1ccc(C2C[C@H]3CC[C@@H]2C3)cc1O (stereo not given in full)	1µM*	u	79µM*	22µM*	20µM*
CCOc1ccc(CCNC(=O)c2ccc3c(c2)N(Cc2ccccc2)C(=O)c2ccccc2S3=O)cc1OCC (stereo not given)	-42%[59 µM]	-13%	6%	x	-35%
O=C(NNC(=O)c1ccccc1O)c1ccc(Cl)c(S(=O)(=O)N2CCc3ccccc32)c1	2%	-2%	10%	x	u
CC1=NN(c2ccccc2)C(=O)C1C=Nc1ccc(N(C)C)cc1 (stereo not given)	x	35µM*	u	u	45µM*
NC(=O)CC(NC(=O)c1ccc(Br)cc1)c1ccc(NC2CCCCCC2)c([N+](=O)[O-])c1 (stereo not given)	x	u	0%	1%	-25%
CCOC(=O)c1ccc(N2C(=O)c3[nH]nc(-c4ccc(OC)cc4)c3C2c2ccc(C)cc2)cc1 (stereo not given)	-26%[59 µM]	x	22%	x	u
CCOc1ccc(NC(=O)c2cc3cc4cc(OC)ccc4nc3s2)cc1	3%[59 µM]	0%	15%	x	-12%
Cc1ccc(NC(=S)NNC(C)(C)C)cc1	45µM*	-27%	1%	8%	-20%
CCOc1ccccc1C=C1SC(=S)N(CC)C1=O	x	x	-23%[57 µM]	x	u
COc1ccc(-n2nnnc2SCC(=O)N2CCOCC2)cc1	-1%[59 µM]	-4%	5%	31%	-12%
CC1CCCN(S(=O)(=O)c2ccc(NC(=O)CN3CCCCC3)cc2)C1 (stereo not given)	45µM*	-1%	24%	17%	u
Cc1c(F)cccc1NS(=O)(=O)c1cccs1	-1%[59 µM]	6%	40%	x	-11%
CCc1cc2ccc(C)cc2nc1SCC(=O)N1CCN(C(=O)c2ccco2)CC1	u	u	u	u	89µM*
Cc1cccc2cc(C(c3nnnn3C(C)(C)C)N3CCN(C(=O)c4ccco4)CC3)c(=O)[nH]c12 (stereo not given)	u	1%	23%	56µM*	-10%
Cc1ccc(/C=N/NC(=O)c2ccncc2)cc1	x	7%	31%	13%	-12%
CN1CCS/C1=C/C=C1/SC(=S)N(Cc2ccccc2)C1=O	u	10µM*	13µM*	u	u
CN(C)c1ccc(N=Nc2ccccc2Br)cc1	3.5µM*	4.5µM*	5µM*	-3%	10µM*
Cn1c(-c2csc(-c3cccc(C(F)(F)F)c3)n2)n[nH]c1=S	u	-4%	24%	14%	-15%
CCOC(=O)OCC1OC(C#Cc2ccc(Br)cc2)C=CC1OC(=O)OCC (stereo not given)	x	x	x	-1%	x
COc1ccc2c(Sc3ccc(C)cc3)c(C(=O)NCc3ccc(F)cc3)[nH]c2c1	u	-22%	11%	x	-30%
SMILES	G9a block	BAZ2B inh	HP1b chromo inh	Sfp inh	JMJD2A Tudor
C=CCn1c(SCc2nc3ccccc3c(=O)[nH]2)nc2scc(C3CC3)c2c1=O	-3%	8%	15%	56µM*	-9%
CCOC(=O)c1ccc(N=c2scc(C)n2CC)cc1	22µM*	40µM*	u	9%	40µM*
FC(F)(F)c1cccc(NC(=S)NNC(=S)NCc2ccccc2)c1	u	-10%	-18%	45µM*	u
O=C(O)CCN1CCOCC1	23%[59 µM]	2%	24%	13%	-27%
Oc1ccc(CN2CCN(Cc3ccccc3)CC2)c2cccnc12	3%[59 µM]	-1%	u	19%	40µM*
CCCN1C(=O)C(O)(c2c(C)[nH]c3ccccc23)c2ccccc21 (stereo not given)	-15%[59 µM]	u	34%	0%	-5%
CC(C)CNc1nc(Oc2ccc(OCC(N)=O)nn2)nc(N2CCOCC2)n1	1%[59 µM]	-4%	33%	x	-13%
Cc1cc(C)c(/C=C/c2onc(C)c2S(=O)(=O)N2CCC(C(=O)N3CCN(c4ccccc4)CC3)CC2)c(C)c1	-32%[59 µM]	-17%	5%[57 µM]	x	22µM*
COc1ccc2[nH]c(=O)c(CNc3cc(C)ccc3C)cc2c1	u	50µM*	-32%	50µM*	u
CN(C)CCN1C(=O)c2ccccc2N(C)c2ccccc21	25%[59 µM]	x	x	u	x
CCOc1ccc(Nc2nc(-c3sc(N)nc3C)cs2)cc1	35µM*	45µM*	u	-16%	50µM*
CCOc1ccc(Nc2nc(N)c([N+](=O)[O-])c(N3CCN(C)CC3)n2)cc1	79µM*	u	16%	12%	-25%
COc1ccc(OC)c(Nc2nc(-c3sc(NC(=O)c4ccccc4)nc3C)cs2)c1	31%[12.7 µM]	-34%	x	-10%	x
C/C=C/Cn1c(SC)nc2c1c(=O)[nH]c(=O)n2C	8.9µM*	-3%	5%	u	-6%[11.4 µM]
O=C(NC(Cc1ccccc1)C(=O)OCC(=O)N1CCc2ccccc21)c1ccco1 (stereo not given)	14µM*	-1%	9%	4%	-11%
COc1ccc(N2CCN(C(=O)c3ccc(Br)cc3)CC2)c([N+](=O)[O-])c1	45µM*	25µM*	u	7%	79µM*
CN(C)c1ccc(N=Nc2ccccc2C(=O)OCC(=O)Nc2ccccc2C(F)(F)F)cc1	10µM*	10µM*	u	-4%	7.1µM*
CCCCc1ccc(Nc2nc(N3CCOCC3)nc(N3CCOCC3)n2)cc1	50µM*	-39%[57.1 µM]	38%	-5%	-14%
Cc1cc(C)c(NC(=O)c2ccc3c(c2)NC(=O)C(C)S3)c(C)c1 (stereo not given)	13%[12.7 µM]	-1%	20%	x	-14%
O=C(Nc1nc2c(F)cc(F)cc2s1)C1CC(=O)N(Cc2ccco2)C1 (stereo not given)	x	u	-38%	10µM*	-7%[11.4 µM]
COc1ccc(NC(=O)c2ccccc2SC)c(OC)c1	18µM*	-12%	35%	11%	-11%
COc1ccc(C(=O)N2CCC(C(=O)Nc3ccc(OC)c(OC)c3)CC2)cc1	-4%[59 µM]	x	33%	89µM*	-23%
CC#CC(=O)N1CCC(C(=O)Nc2ccc(Oc3ccccc3)nc2)CC1	x	-1%	30%	8%	-15%
CC(C)CC(c1nnnn1C(C)C)N1CCN(C(=O)c2ccco2)CC1 (stereo not given)	-15%[0.501 µM]	-25%	11%	x	-20%
COc1cc(CNc2nc3c(C)cc(C)cc3s2)ccc1O	45µM*	50µM*	-18%	-6%	u
COc1ccc(-c2nc3scc(CCNC(=O)c4cccc(Br)c4)n3n2)cc1	2%[59 µM]	-1%	37%	x	-2%
